Consider 26 molecules from PubChem BioAssay (NCATS).

Each structure is given as a SMILES string. Inconclusive results are not listed. Where a call stands in place of a potency, no number is given. Values without a mark were called inactive. Active and inactive are the calls of the source. The call rests on the fitted dose curve; in most records, active means well fitted inhibition curve with a large enough effect; inconclusive means small, poorly fitted or top-dose-only effect; inactive means flat fitted curve, though single readings scatter. Where a SMILES comes first, the peptide text is derived from it. [ ]: non-standard residue; d: D form. ξ: configuration not given here. ξPhe(βξ-Me) = CC(c1ccccc1)C(N)C(=O)O; PhLac = O=C(O)[CH](O)Cc1ccccc1; NMeV = CN[CH](C(=O)O)C(C)C; GABA = NCCCC(=O)O

The experiment can be described thus: Primary qHTS for inhibitors of nuclear receptor binding SET domain protein 2 (NSD2) in an isogenic RCH-ACV NSD2 p.E1099K mutant (9B) (AID 1645876). Further: nearly all actives have a fitted effect of over 70% in size. The following applies: RCH-ACV (leukaemia line) NSD2 E1099K (9B) viability, CellTiter-Glo, 72 h; series mostly up to 44.9 µM.
Regarding `CC(C)CC1NC(=O)C(C(C)c2ccccc2)NC(=O)C(C(C)C)NC(=O)C(C)NC(=O)CCCNC(=O)C(Cc2c[nH]c3ccccc23)NC(=O)C(C)NC1=O` (stereo not drawn) (cyclo([GABA]AV[ξPhe(βξ-Me)]LAW); configuration not given here), the Potency result is “inactive”.

As to `CC(C)[C@@H](C)/C=C/[C@@H](C)[C@H]1CC[C@H]2C3=CC=C4C[C@@H](O)CC[C@]4(C)[C@H]3CC[C@]12C`, the Potency result is “inactive”.

Turning to `COc1ccc2c3c1O[C@H]1C[C@@H](O)C=C[C@@]31CCN(C)C2`, the Potency result is “inactive”.

For the molecule `CC1=CC(=O)OC(C)(CC(C)(O)C(=O)O)C1` (stereo unspecified), the Potency result was “inactive”.

On to `CC(C)C(C(=O)N1CCCC1C(=O)O)N(C)C(=O)C(O)Cc1ccccc1` (stereo unspecified) (H-[PhLac]-[NMeV]-Pro-OH; configuration not given here), for which the Potency result is “inactive”.

Take `COc1ccc(/C=C/C(=O)O[C@@H]2[C@@H](OC(C)=O)[C@@H](OC(C)=O)[C@H](O[C@H]3[C@@H]4C=CO[C@@H](O[C@@H]5O[C@H](CO)[C@@H](O)[C@H](O)[C@H]5O)[C@@H]4[C@@]4(CO)O[C@@H]34)O[C@H]2C)cc1O`: the Potency result is “inactive”.

Turning to `C[C@@H]1O[C@@H](O[C@H]2[C@H](O[C@H]3CO[C@@H](O[C@H]4CC[C@@]5(C)C(CC[C@]6(C)C5CC[C@]57OC[C@@]8(CC[C@](C)(CO)CC85)[C@H](O)C[C@]76C)C4(C)C)[C@H](O[C@@H]4O[C@H](CO)[C@@H](O)[C@H](O)[C@H]4O)[C@H]3O)O[C@H](CO)[C@@H](O)[C@@H]2O)[C@H](O)[C@H](O)[C@H]1O` (stereo partly specified), the outcome was “inactive [at 9.23 µM]”.

Take `CC12CCC3C(C)(C)C(O)CCC3(C)C1Cc1c(oc(C(=O)O)cc1=O)O2` (stereo unspecified): the Potency result was “inactive”.

Take `CC(=O)OC[C@@]12[C@H](O)C[C@@H](C)[C@]3(C[C@@H](c4ccoc4)OC3=O)[C@H]1C[C@H](O)C[C@]21CO1`: the Potency result is “inactive”.

Take `OC[C@H]1O[C@@H](OCCc2ccc(O)cc2)[C@H](O)[C@@H](O)[C@@H]1O`: the Potency result is “inactive”.

Regarding `CN1C(=O)c2ccccc2NC(=O)[C@]12O[C@@H]2c1cccc(O)c1`, the Potency entry is “inactive”.

Turning to `O=C(/C=C/c1ccc(O)c(O)c1)OCc1ccccc1O[C@@H]1O[C@H](CO)[C@@H](O)[C@H](O)[C@H]1O`, the Potency result was “inactive”.

As for `COc1cc(/C=C/C(=O)O[C@H]2[C@H](OC(=O)/C=C/c3cc(OC)c(O)c(OC)c3)O[C@H](CO[C@@H]3O[C@H](CO)[C@@H](O)[C@H](O)[C@H]3O)[C@@H](O)[C@@H]2O)ccc1O`, the Potency entry is “inactive”.

Regarding `CC1C/C=C/C=C\CCCCC(O)C/C=C/C(=O)O1` (stereo unspecified), the Potency entry was “inactive”.

On to `C/C=C(\C)C(=O)O[C@@H]1CC2[C@@H](CC=C3C[C@@H](O[C@H]4C[C@H](OC)[C@H](O[C@H]5C[C@H](OC)[C@H](O[C@H]6C[C@H](OC)[C@H](O[C@H]7C[C@@H](OC)[C@H](O[C@@H]8O[C@H](CO)[C@@H](O)[C@H](O)[C@H]8O)[C@@H](C)O7)[C@@H](C)O6)[C@@H](C)O5)[C@@H](C)O4)CC[C@@]32C)[C@@]2(O)CC[C@H](C(C)=O)[C@@]12C` (stereo partly specified), for which the activity change, negative = viability loss is -12.3% [at 9.23 µM].

For the molecule `CC(=O)OCCC(C)CCC1C(C)(O)CCC2C(C)(C)CCCC21C` (stereo unspecified), the Potency entry was “inactive”.

In the case of `CC(C)[C@H]1CCC(CO)=C[C@@H]1/C=C(\CO)C(=O)O`, the Potency entry is “inactive”.

As to `CO[C@@]12CC3[C@@H]([C@@H](O)[C@@H](OC(C)=O)C4[C@](C)(COC(C)=O)CCC[C@]34C)[C@@H](C)C1=CC(=O)O2` (stereo partly specified), the Potency entry is “inactive”.

`CC1CCC2(NC1)OC1C(=O)C3C4CCC5CC(O[C@@H]6O[C@H](CO)[C@@H](O)[C@H](O)[C@H]6O[C@@H]6O[C@@H](C)[C@H](O)[C@@H](O)[C@H]6O)CCC5(C)C4CCC3(C)C1C2C` (stereo partly specified): the Potency result was “inactive”.

`C=C1CCC2C(C)(COC3OC(COC(=O)CC(=O)O)C(O)C(O)C3O)CCCC2(C)C1CCC1=CCOC1=O` (stereo unspecified): the Potency result was “inactive”.

Turning to `CC1=C2[C@@H]([C@H](C)CC[C@H]2/C=C(\C)C(=O)O)[C@H](O)C1`, the Potency entry was “inactive”.

Consider `CC1(C)CC2C(O)C3=C(CC(C)(O)C2C1)C(=O)OC3O` (stereo unspecified), for which the Potency entry is “inactive”.

For `C=C(C)C1CC2(CO)C(=CC1=O)CCC(O)C2C` (stereo unspecified), the Potency entry was “inactive”.

For the molecule `C=C1C2(CCC(=O)OC2(C)C)CC(OC(=O)/C(C)=C/C)C2(C)C13OC14C(=O)OC(C)(C(=O)C12C(=O)OC4C)C3OC(C)=O` (stereo unspecified), the Potency result was “inactive”.

As for `CC1(C(=O)O)CCCC2(C)C1CCC13CC(CCC21)C1(CO)OC31` (stereo unspecified), the Potency result was “inactive”.

`CC(C)CC(=O)O[C@@H]1OC=C(CO[C@@H]2O[C@H](CO[C@@H]3O[C@H](CO)[C@@H](O)[C@H](O)[C@H]3O)[C@@H](O)[C@H](O)[C@H]2O)[C@H]2C[C@H](O)[C@@H](CO)[C@@H]12`: the Potency entry is “inactive”.
